Screens as filed in PubChem.
p47phox inh: p47phox (human) inhibition; P14598; p47phox/p22phox peptide binding, fluorescence polarization, 2 h; inhibition, % at 24.7 µM; actives 0.53% (n = 220,000); AID 1274;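 active = inhibition above about 30%, limit read from the data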;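 note: 0% = p47phox with labelled peptide and 100% = labelled peptide alone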
Target sequence (P14598 whole entry, looked up): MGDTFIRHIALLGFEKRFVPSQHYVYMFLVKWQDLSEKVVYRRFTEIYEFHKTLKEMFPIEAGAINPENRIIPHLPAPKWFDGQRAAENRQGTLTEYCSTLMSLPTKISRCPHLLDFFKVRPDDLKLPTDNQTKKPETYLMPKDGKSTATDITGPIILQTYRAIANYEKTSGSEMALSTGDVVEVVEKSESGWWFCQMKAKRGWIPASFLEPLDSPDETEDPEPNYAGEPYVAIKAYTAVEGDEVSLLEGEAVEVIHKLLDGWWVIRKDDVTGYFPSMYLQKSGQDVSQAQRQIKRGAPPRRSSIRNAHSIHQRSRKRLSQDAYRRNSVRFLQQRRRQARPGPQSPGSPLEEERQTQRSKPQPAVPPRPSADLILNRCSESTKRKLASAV
Redox H2O2 prof: compounds producing H2O2 with reducing agent – biochemical, NIH compound library profiling, artefact control for MLSCN library redox annotation, primary screen; DTT-dependent redox cycling H2O2, phenol red/HRP absorbance; 100% = 100 µM peroxide control, 0% = buffer; activation, % at 10 µM; actives 0.03% (n = 200,000); AID 878;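 active = activation of at least 50% relative to the plate's high and low controls in the primary single-dose screen; inactive = activation below 50%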;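 note: compound incubated with DTT at 0.8 mM final as the reducing agent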
HMGR II inh: blocks class II HMG-CoA reductase of Enterococcus faecalis; actives 0.41% (n = 190,000); AID 1066; purified E. faecalis HMGR, NADPH absorbance 340 nm kinetic; inhibition, % at 10 µM;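 active = inhibition above a set limit, the median over all tested compounds plus 3 SD, cut at about 9.5% in these data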;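 note: enzyme runs in reverse so mevalonate oxidation gives rising NADPH absorbance; 0% = complete reaction with DMSO and 100% = background rate lacking mevalonate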
Insulin prom up: MIN6 insulin promoter up-regulation | MIN6 insulin promoter-GFP reporter, high-content imaging; active compounds read high | z-score at 5 µM | actives 0.3% (n = 190,000);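 active = z-score above 3 at 5 µM with at least 500 cells counted in the well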
Autophagy mod: autophagy modulation, high-content screen. actives 0.98% (n = 190,000). calls only at 10 µM (by protocol). MEF GFP-LC3 puncta imaging; test concentration mostly 10 µM;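 active = percentage of spot-positive cells more than 3 SD above its plate mean, without a fluorescence outlier flag or 80% toxicity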;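 note: spot-positive cell cutoff set from DMSO-treated cells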
Arbovirus anti: arbovirus infection inhibition. actives 0.37% (n = 200,000). inhibition, % at 10 µM. arbovirus infection cell-based antiviral screen; in the data active = inhibition above about 30%
Numbers without * were called inactive. The list is not random: actives were taken first. Their share in the collection is about 2.2%.

`COc1ccc(CCNC(=O)Cn2ccc3c(OC)cccc3c2=O)cc1OC` gave p47phox inh -5 and Insulin prom up 0.06.
Cc1oc(/C=N/NC(=O)CN(c2ccccc2Br)S(C)(=O)=O)cc1Br was read as p47phox inh -7, Redox H2O2 prof -12, HMGR II inh 0, Insulin prom up 0.22, Autophagy mod inactive and Arbovirus anti 1.
NC(=O)CC(NC(=O)c1ccc(Br)cc1)c1ccc(N2CCC(Br)CC2)c([N+](=O)[O-])c1 (centres undefined) was read as p47phox inh 7 and Insulin prom up inconclusive.
NC(=O)c1c(NC(=O)C2COc3ccccc3O2)sc2c1CCN(Cc1ccccc1)C2 (centres undefined) was read as p47phox inh -14, Redox H2O2 prof 3, HMGR II inh 9, Insulin prom up -0.74, Autophagy mod active and Arbovirus anti 6.
CCOC(=O)c1oc2nc3c(cc2c1N)COC(C)(C)C3 was read as p47phox inh 2, Redox H2O2 prof 0, HMGR II inh -5, Autophagy mod active and Arbovirus anti 12.
CCC1CCCCN1S(=O)(=O)c1ccc(NC(=O)c2cccs2)cc1 (centres undefined) was read as p47phox inh -51, Redox H2O2 prof -1, HMGR II inh 11*, Insulin prom up -0.83, Autophagy mod inactive and Arbovirus anti -24.
For COC(=O)Cc1ccc(NC(=S)N2CCN(c3ccc(F)cc3)CC2)cc1 the results were p47phox inh 6, Redox H2O2 prof 0, HMGR II inh -3, Insulin prom up -0.09, Autophagy mod inactive and Arbovirus anti 17.
COc1ccccc1NC(=O)/C(C#N)=C/C=C/c1ccco1 was read as p47phox inh -248, Redox H2O2 prof 0, HMGR II inh -1, Autophagy mod active and Arbovirus anti -4.
Screening COC(=O)c1ccc(C(NC(=O)OCc2ccccc2)/C(C)=C/[C@@H](C)C(=O)NCc2ccc(-c3ccccc3)cc2)cc1 (some centres undefined) returned p47phox inh -12, Redox H2O2 prof 3, HMGR II inh 14*, Insulin prom up -1.2, Autophagy mod inactive and Arbovirus anti -5.
`CCOC(=O)c1cnn(-c2ccc(F)cc2)c1N` gave p47phox inh 0, Redox H2O2 prof 0, HMGR II inh -4, Autophagy mod inactive and Arbovirus anti -1.
CCOC(=O)N1CCc2c(sc(NC(=O)CN3CCOCC3)c2C(=O)Nc2ccccc2)C1 was read as p47phox inh -10, Redox H2O2 prof 0, HMGR II inh 2, Insulin prom up 0.04, Autophagy mod active and Arbovirus anti 0.
For Cn1cnnc1SCC(=O)Nc1ccc(Cl)c(S(=O)(=O)N2CCOCC2)c1 the results were p47phox inh -11, Redox H2O2 prof -2, HMGR II inh 1, Insulin prom up -1, Autophagy mod inactive and Arbovirus anti 4.
Screening CC(C)[C@H](NS(=O)(=O)c1ccccc1)C(=O)OCC(=O)N1N=C(c2ccc(Cl)cc2)CC1c1ccco1 (some centres undefined) returned p47phox inh -33, Redox H2O2 prof 0, HMGR II inh 0, Autophagy mod inactive and Arbovirus anti -8.
For COc1cc2nc(SCc3c(C)noc3C)n(CCC3=CCCCC3)c(=O)c2cc1OC the results were p47phox inh -7, Redox H2O2 prof 2, HMGR II inh -3, Insulin prom up 2.2, Autophagy mod active and Arbovirus anti -13.
For Cc1ccc(-c2cc3cccc[n+]3cc2-c2ccc(C)cc2)cc1 the results were p47phox inh 1, Redox H2O2 prof -1, HMGR II inh 2, Insulin prom up inconclusive, Autophagy mod inactive and Arbovirus anti -11.
Cc1ccc(NC(=O)c2cc(-n3cnnc3)ccc2Cl)c(C)c1 was read as p47phox inh 42*, Redox H2O2 prof 0, HMGR II inh -10, Insulin prom up -2.5, Autophagy mod inactive and Arbovirus anti 0.
CC(C)CNC(=S)N1CCC(C(=O)c2ccc3c(c2)OCCO3)CC1 was read as p47phox inh -5, Redox H2O2 prof 0, HMGR II inh 4, Insulin prom up -0.04, Autophagy mod inactive and Arbovirus anti 8.
CS(=O)(=O)N1CCC(C(=O)N2CCN(C(c3ccccc3)c3ccccc3)CC2)CC1 was read as p47phox inh -9, Redox H2O2 prof -1, HMGR II inh 2, Autophagy mod inactive and Arbovirus anti -6.
Oc1ccccc1C=NCC(O)c1ccccc1 (centres undefined) was read as p47phox inh -6, Redox H2O2 prof 3, HMGR II inh -5, Insulin prom up 0.38, Autophagy mod inactive and Arbovirus anti -2.
For COc1ccc(-n2c(C)cc(/C=C3\SC(=S)N(Cc4ccco4)C3=O)c2C)cc1 the results were p47phox inh -86, Redox H2O2 prof 0, HMGR II inh 3, Insulin prom up 2.8, Autophagy mod active and Arbovirus anti 3.
CCOc1ccc(C(=O)N2CCN=C2SC)cc1OCC was read as p47phox inh 3, Redox H2O2 prof -1, HMGR II inh -4, Insulin prom up 0.37, Autophagy mod active and Arbovirus anti 0.
Screening O=C(/C=C/c1ccccc1)Nc1scc(-c2ccccc2)c1C(=O)O returned p47phox inh -6, Redox H2O2 prof 2, HMGR II inh -6, Insulin prom up 0.93, Autophagy mod active and Arbovirus anti 73*.
Screening Cc1ccc(-n2nnnc2CCl)cc1 returned p47phox inh 5, Redox H2O2 prof -1, HMGR II inh -2, Insulin prom up -1.2, Autophagy mod inactive and Arbovirus anti -5.
Screening COc1c(C)cc(Br)cc1C(=O)Nc1ccc(Cc2ccncc2)cc1 returned p47phox inh -14, Redox H2O2 prof 0, HMGR II inh -7, Insulin prom up 0.71, Autophagy mod active and Arbovirus anti -30.
Cc1ccccc1N1C(=O)C(Oc2ccc(Cl)cc2)C1CNCCCOC(C)C (centres undefined) was read as p47phox inh -4, Redox H2O2 prof 0, HMGR II inh 0, Insulin prom up -0.39, Autophagy mod inactive and Arbovirus anti 11.
CC(C)NC(=S)NC(=O)c1ccc(-c2ccccc2)cc1 was read as p47phox inh -8, Redox H2O2 prof 0, HMGR II inh -9, Insulin prom up -1.1, Autophagy mod inactive and Arbovirus anti 21.
Cn1nccc1C(=O)Nc1ccccc1C(=O)O was read as p47phox inh 178*, Redox H2O2 prof -1, HMGR II inh -6, Insulin prom up 0.47, Autophagy mod inactive and Arbovirus anti 5.
